Data published in PubChem BioAssay (Tox21).
Values without a mark were called inactive. Active and inactive are the calls of the source. The call rests on the fitted dose curve.

The compounds below were run against Acetylcholinesterase (Homo sapiens) (UniProt P22303) (assay: Acetylcholinesterase (AChE) small molecule antagonists: enzyme-based qHTS assay (AID 1347397; further: nearly all actives have a fitted effect of over 55% in size)). Conditions: Potency: AChE enzyme activity inhibition; outcome: AChE enzyme activity inhibition; series mostly up to 115 µM; activity change, negative = inhibition: at the top concentration.
Outline: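 Enzyme inhibition was scored from DTNB-detected thiocholine formed by recombinant human AChE acting on acetylthiocholine. The 30 min compound preincubation and 10 min substrate reaction were both run at room temperature, with DMSO as vehicle control.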
On the % scale 0 is the no-effect control and ±100 the full control effect; potency means the concentration at half of the fitted maximal effect.

Acetylcholinesterase (Homo sapiens), sequence (P22303 whole entry, looked up): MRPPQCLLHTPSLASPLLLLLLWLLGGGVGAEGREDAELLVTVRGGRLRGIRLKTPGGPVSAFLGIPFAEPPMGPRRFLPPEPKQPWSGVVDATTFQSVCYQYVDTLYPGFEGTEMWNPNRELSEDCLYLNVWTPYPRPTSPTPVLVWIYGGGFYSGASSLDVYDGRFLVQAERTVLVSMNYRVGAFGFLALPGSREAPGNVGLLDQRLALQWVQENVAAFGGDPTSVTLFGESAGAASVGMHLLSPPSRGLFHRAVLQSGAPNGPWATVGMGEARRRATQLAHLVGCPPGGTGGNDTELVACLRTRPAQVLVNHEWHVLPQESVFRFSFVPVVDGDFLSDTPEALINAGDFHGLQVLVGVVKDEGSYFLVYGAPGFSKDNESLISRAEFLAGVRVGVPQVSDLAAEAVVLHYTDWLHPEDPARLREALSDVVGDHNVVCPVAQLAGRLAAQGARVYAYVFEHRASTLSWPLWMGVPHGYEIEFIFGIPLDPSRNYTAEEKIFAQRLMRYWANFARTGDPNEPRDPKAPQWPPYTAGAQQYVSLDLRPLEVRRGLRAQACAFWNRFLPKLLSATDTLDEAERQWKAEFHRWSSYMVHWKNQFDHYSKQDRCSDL

SMILES	activity change, negative = inhibition	Potency
Oc1cccc(Nc2ccccc2)c1	-0.682%	–
NCCCCCCNCCCCCCN	-1.23%	–
CC1=CC=C(C(C)C)CC1	-0.516%	–
OCCC1CCCCN1 (stereo not drawn)	-0.645%	–
CC(C)C(O)C(C)(C)CO (stereo not drawn)	0.0026%	–
CCC(C)COC(=O)CC(C)C (stereo not drawn)	-0.494%	–
O=C1c2ccccc2S(=O)(=O)N1CCCCN1CCN(c2ncccn2)CC1	-7.57% [at 53 µM]	–
COC(=O)c1cc(Cl)ccc1OC	0.932% [at 53 µM]	–
CC1=C2[C@H](/C=C(\C)C(=O)O)CC[C@@H](C)[C@H]2CC1	2.59%	–
Cc1cccc(C)c1NC(=O)c1ccccc1C(=O)O	0% [at 53 µM]	–
O=C(O)C1(C(=O)Nc2ccc(Cl)cc2Cl)CC1	-6.67%	–
Cc1nc(-c2ccc(Cl)cc2)oc1COC(C)(C)C(=O)O	0% [at 53 µM]	–
Cc1cccc(C)c1NC(=O)c1cc(S(N)(=O)=O)c(Cl)cc1O	0.524% [at 53 µM]	–
Oc1ccc(-c2ccc(O)cc2)cc1	-3.54%	–
OCc1ccccn1	0.277% [at 53 µM]	–
CCCCC(CC)(CO)CO	0%	–
Cc1ccc(C(N)=O)cc1N	-0.491%	–
S=C([S-])NCCNC(=S)[S-].[Mn+2]	-17.9%	–
Cc1ccccc1N=Nc1ccc(N=Nc2c(O)ccc3ccccc23)c(C)c1	0.135% [at 53 µM]	–
CCCCCCCC[N+](CCCCCCCC)(CCCCCCCC)CCCCCCCC	–	39.8 µM (active)
O=C(O)c1cccc(-c2noc(-c3ccccc3F)n2)c1	1.88% [at 53 µM]	–
Nc1cnn([C@@H]2O[C@H](CO)[C@@H](O)[C@H]2O)c(=O)n1	0.288%	–
O=C(O)c1ccc2c(c1)nc(C(=O)NC1CCN(C3CC3)CC1)n2Cc1cc(-c2ccc(Cl)s2)on1	2.26% [at 23.6 µM]	–
